Only some compounds are listed: those with a hit (about 7.6% of all), similar ones and a draw of the others.
BRCA1 expr up: increases BRCA1 expression; MCF7-BRCA1-FFLuc reporter, luminescence, 48 h; response scale: scaled: vehicle 0%, 10 µM genistein 100%; Potency, µM (top dose mostly 46.1 µM), without a hit: top-dose activation, usual class: activators; hit rate 1.1% among 380,000; AID 624202; also: potency is read from the fitted curve at half-maximal effect; nearly all actives have a fitted effect of over 80% in size
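Using MCF7 cells harboring a BRCA1 firefly luciferase reporter, plated 2 h before compound pinning, the screen measured luminescence after 48 h incubation. Responses were normalized to DMSO and 10 microM genistein, then fitted for concentration-effect.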
Giardia kill: Giardia lamblia killing. Giardia lamblia trophozoite viability. activity change, % at 7.66 µM, hits read low. hit rate 0.15% among 340,000. AID 540267; in the data active = activity change below about -80%; inconclusive = between about -30% and that limit;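 also: parasites exposed to compound for two days anaerobically before the ATP read; % is scaled to controls: 0 for no effect and ±100 for the full control effect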
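Media and compound were dispensed first, then trophozoites at 100 cells/well; plates sat 48 hrs at 37 deg C without oxygen before ATP luminescence reagent was added and read after 15-30 min at room temperature.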
p53 reactivation: restores transcriptional activity of mutant p53. H1299 p53-A138V BP100-luciferase reporter, luminescence, 24 h. Potency, µM (highest dose often 92.2 µM), for the others: top-dose activity change, positive = activation, actives largely listed as activators. hit rate 0.063% among 320,000; also: potency is read from the fitted curve at half-maximal effect; % of control where 0% means no effect; nearly all actives have a fitted effect of over 45% in size
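p53-null H1299 cells stably carrying temperature-sensitive p53-A138V and a BP100-luciferase reporter were pinned with compounds (4-point, 1:5 series) and held 24 hrs at 37 deg C. Luminescence was read 10 min after detection reagent.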
Gal4-VP16 FLuc: inhibits Gal4-VP16 luciferase reporter, ROR gamma counter-screen | Drosophila S2 Gal4-VP16 UAS-luciferase, luminescence, 20 h | Potency, µM (series often up to 53.6 µM), inactives show top-dose activity, negative = inhibition, hits mostly inhibitors | hit rate 3.5% among 310,000 | AID 2546;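 also: Gal4-VP16 expression switched on by copper sulfate through the metallothionein promoter; potency is read from the fitted curve at half-maximal effect; % is scaled to controls: 0 for no effect and ±100 for the full control effect; nearly all actives have a fitted effect of over 50% in size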
ELG1 DNA repair: blocks ELG1-dependent DNA repair in HEK293T cells | HEK293T ELG1-luciferase reporter, luminescence, 16 h; DNA damage induced by 5-fluorouridine | Potency, µM (highest dose often 46.1 µM), for inactives: at the top dose activity change, negative = inhibition, actives largely listed as inhibitors | hit rate 2.3% among 330,000 | AID 504467; also: potency is read from the fitted curve at half-maximal effect; % is scaled to controls: 0 for no effect and ±100 for the full control effect; nearly all actives have a fitted effect of over 55% in size
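HEK293T cells expressing luciferase-tagged ELG1 (2,000/well) received 5-Fluorouridine plus compound or DMSO for 16 hr at 37 °C. Luciferase was read by ONE-Glo luminescence after 30 min at room temperature.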
RORgamma inh: ROR gamma (mouse) transcription inhibition; hit rate 5.4% among 310,000; P51450; AID 2551; Drosophila S2 Gal4-RORgamma UAS-luciferase reporter, 20 h; Potency, µM (titrated, usually from 53.6 µM), inactives show top-dose activity change, negative = inhibition, usual class: inhibitors; also: potency is read from the fitted curve at half-maximal effect; % is scaled to controls: 0 for no effect and ±100 for the full control effect; nearly all actives have a fitted effect of over 60% in size
Target sequence (P51450 whole entry, looked up, the tested form may be a part): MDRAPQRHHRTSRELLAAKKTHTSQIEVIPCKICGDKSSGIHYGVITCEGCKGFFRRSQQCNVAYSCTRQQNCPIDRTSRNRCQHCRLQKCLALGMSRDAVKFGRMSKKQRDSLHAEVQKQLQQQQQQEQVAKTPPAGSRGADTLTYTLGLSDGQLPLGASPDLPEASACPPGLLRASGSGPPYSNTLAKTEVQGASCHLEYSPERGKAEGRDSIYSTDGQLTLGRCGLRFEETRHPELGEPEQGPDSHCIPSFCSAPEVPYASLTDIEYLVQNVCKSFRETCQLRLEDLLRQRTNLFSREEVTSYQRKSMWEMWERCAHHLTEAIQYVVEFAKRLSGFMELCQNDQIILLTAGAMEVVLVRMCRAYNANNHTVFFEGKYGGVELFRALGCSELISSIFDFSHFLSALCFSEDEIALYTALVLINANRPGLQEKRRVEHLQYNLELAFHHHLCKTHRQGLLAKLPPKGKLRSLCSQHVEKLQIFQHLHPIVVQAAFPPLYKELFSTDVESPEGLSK
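Using a luciferase readout, inhibitors were identified by reduced reporter activity in Drosophila cells coexpressing a copper-inducible Gal4–ROR gamma fusion and UAS-driven Photinus luciferase, incubated 20 hr after 700 uM copper sulfate.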
The depositor's hits bear a star; ? = inconclusive; . = not tested or not shown. Unless noted, calls follow the shape of the dose curve; as a rule, active = well fitted curve in the direction sought with a large enough effect; inconclusive = small, poorly fitted or top-dose-only effect, or another doubt; inactive = no such curve, though single readings can be large; an effect the other way counts as inactive or inconclusive.

SMILES	BRCA1 expr up	Giardia kill	p53 reactivation	Gal4-VP16 FLuc	ELG1 DNA repair	RORgamma inh
O=C(Nc1ccc(-c2cccc(F)c2)cc1)C1CCCN(Cc2ccccn2)C1 (stereo not drawn)	-6.7%	2.0	-7.1%	11.2µM*	-14.5%	12.6µM*
Oc1ccc(Br)cc1-c1nc2cnccn2c1NC1CCCC1	-33.9%	-18.3	-12.1%	?	23.1µM*	22.4µM*
COc1cccc(-c2nn(-c3ccccc3)cc2CN(C)Cc2c(C)nc3ccccn23)c1	-54.0%	6.8	0.1%	?	?	7.08µM*
CCCn1c(C(C)Nc2nc(-c3ccc(C)cc3)cs2)nc2ccccc21 (stereo not drawn)	-56.9%	-16.2	.	17.8µM*	12.6%	5.62µM*
Fc1ccc(-c2nc3cnccn3c2NC2CCCC2)cc1	-38.2%	24.2	1.5%	6.1%	-12.3%	15.6%
Cc1cc(/C=N/Nc2nc(N)ncc2[N+](=O)[O-])c(C)n1-c1ccccc1F	.	.	-10.2%	7.08µM*	?	1.58µM*
COc1ccc2nc(Sc3c([N+](=O)[O-])nc(C)n3Cc3ccccc3)[nH]c2c1	-19.3%	-8.0	-28.8%	-25.0%	-7.2%	?
CCc1c(C)[nH]n(-c2nc(-c3ccccc3)cs2)c1=O	34.4%	3.1	21.8%	?	6.2%	?
COc1ccccc1CCNC(=O)c1ccc(Br)s1	8.91µM*	-24.6	7.5%	-9.7%	?	0.0%
CC(C)(C)c1ccc(CSc2nnc(-c3ccccn3)n2Cc2ccco2)cc1	-66.5%	7.5	-22.9%	7.08µM*	?	?
CC(C)C(=O)NC(=S)Nc1ccccn1	8.8%	6.5	14.3%	?	4.2%	12.6µM*
CN(C)S(=O)(=O)c1ccc(C(=O)Nc2nnc(SCC(=O)NCC3CCCO3)s2)cc1 (stereo not drawn)	16.6%	-29.7	5.6%	1.3%	-0.6%	0.1%
COc1cc2c(cc1NC(=O)C(Cl)Cl)-c1ccc(NC(=O)C(Cl)Cl)cc1C2	-96.1%	-5.1	.	.	.	.
Cc1cccc(N2CN(Cc3ccco3)CNC2=S)c1C	10.7%	-1.8	-2.2%	11.2µM*	4.2%	7.08µM*
Cn1c(=O)c2c(nc(NCc3ccco3)n2CCc2ccccc2)n(C)c1=O	-30.2%	2.5	6.8%	7.94µM*	?	12.6µM*
Cc1ccccc1OCC(=O)Nc1cc(S(=O)(=O)N2CCOCC2)ccc1N1CCCC1	-9.9%	-8.2	-5.9%	.	?	.
COc1ccc(NC(=O)c2cccc(N3C(=O)C4C5C=CC(C6CC56)C4C3=O)c2)cc1 (stereo not drawn)	-16.9%	4.2	-14.7%	-26.4%	23.1µM*	?
CSc1nnc(NC(=O)C23CC4CC(CC(C4)C2)C3)s1	90.3%	5.3	?	?	?	17.8µM*
CN1CCN(CC(=O)N2CCn3c4c(c5cc(C6CCCCC6)ccc53)CCCC42)CC1 (stereo not drawn)	-91.9%	-2.9	0.3%	?	?	2.24µM*
Cc1ccc(N2C(=O)C3C4C=CC(CNC(=S)Nc5ccc(F)cc5)(O4)C3C2=O)cc1 (stereo not drawn)	-31.5%	9.0	?	3.98µM*	-5.1%	4.47µM*
O=C(N/N=C/c1c[nH]c2ccccc12)c1cc(-c2ccc3ccccc3c2)n[nH]1	-42.9%	24.3	?	?	3.4%	?
C=CCN(CC=C)C(=S)Nc1ccc2nsnc2c1	-7.6%	20.5	-20.1%	6.31µM*	-12.8%	3.55µM*
Cc1ccc(C)c(Oc2coc3cc(O)ccc3c2=O)c1	-6.7%	1.7	-2.2%	-1.0%	8.2%	39.6%
N=c1c2c(n(Cc3ccc(F)cc3)c3c1CCC3)CCCC2	-47.5%	8.3	-3.4%	-12.5%	-5.3%	-13.4%
COc1cccc2sc(N(CCCN(C)C)C(=O)c3ccc(S(=O)(=O)N4CCc5ccccc5C4)cc3)nc12	-40.7%	15.8	27.3%	28.2µM*	0.1%	-89.5%
SMILES	BRCA1 expr up	Giardia kill	p53 reactivation	Gal4-VP16 FLuc	ELG1 DNA repair	RORgamma inh
COC(=O)c1ccc(C(=O)OC)c(NC(=S)N2CCCC2)c1	-17.1%	-23.3	-5.6%	-6.6%	-4.0%	-31.6%
CC(C)(C)C(=O)Nc1cccc(-c2cc(-c3c(Cl)cccc3Cl)no2)c1	-32.0%	-7.9	-3.6%	6.8%	8.2µM*	-2.8%
Clc1ccccc1Nc1c2c(nc3ncnn13)CCC2	-18.4%	-18.8	5.2%	?	-9.8%	10µM*
Cn1c(CSCc2ccccc2)n[nH]c1=S	16.7%	-19.9	9.6%	?	-0.1%	11.2µM*
CCn1nc(NC(=O)c2ccccn2)c2cc3cc(C)ccc3nc21	94.5%	-2.7	2.1%	7.08µM*	?	5.01µM*
CCCN(Cc1ccccc1)C(=S)NC(=O)c1ccccc1[N+](=O)[O-]	-22.5%	5.3	-9.1%	1µM*	?	0.355µM*
CCCC(=O)Nc1ccc(C(=O)NCCc2ccc(F)cc2)cc1	36.7%	-4.5	?	-9.6%	?	18.0%
FC(F)Sc1nc2ccccc2[nH]1	-2.0%	3.7	-2.4%	?	?	12.6µM*
Cc1cccc(OCc2n[nH]c(=S)n2C2CCCCC2)c1	-57.2%	-1.2	11.6%	1.26µM*	-14.8%	0.794µM*
COc1ccc2c(c1OC)C(=O)OC2Nc1ccccc1S(=O)(=O)C(F)F (stereo not drawn)	-4.1%	-5.7	-1.1%	7.0%	16.4%	15.0%
CCNC(=S)N/N=C/c1sc(N2CCCCC2)nc1-c1cccs1	50.7%	-6.3	25.6%	17.8µM*	?	?
CCOC(=O)C(=CN=C(N)Nc1nc2ccccc2o1)C(=O)OCC	?	-4.7	17.4%	?	?	7.08µM*
O=C1CN(C(=O)COc2ccc(Br)cc2F)c2ccccc2N1	-16.0%	-5.0	-0.6%	5.8%	-5.8%	?
CC(C)NC(=O)N(C)C[C@H]1Oc2c(NC(=O)C3CCCCC3)cccc2C(=O)N([C@H](C)CO)C[C@@H]1C	-0.1%	?	17.2%	.	8.5%	.
CCOC(=O)c1cc(-c2ccccc2)sc1NC(=O)C(C)Sc1nnc(C)s1 (stereo not drawn)	-21.1%	3.0	-14.1%	-3.9%	?	?
Nc1ccc(-c2nc3ccc(N)cc3s2)cc1	19.1%	?	-3.4%	7.94µM*	?	?
